# Bioassay records from PubChem BioAssay.
# TLR9-MyD88 block – inhibitors of TLR9-MyD88 association in cells, primary screen, cell-based, CHO, BLA complementation, fluorescence; inhibition, % at 4.98 µM; Toll-like receptor 9 (Homo sapiens) + Myeloid differentiation primary response protein …; CCF4 FRET ratio; actives 0.21% (n = 340,000);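 active = inhibition above the mean over all tested compounds plus 3 SD, cut at about 21% in these data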
# Myeloid diff MLP – induction of myeloid progenitor differentiation, primary screen, cell-based, flow cytometry, MLPCN library. ER-HoxA9 myeloid progenitors, lysozyme-GFP differentiation. calls only at 10 µM. actives 1% (n = 360,000). AID 624256, 2012;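 active = normalized GFP-positive differentiation at or above the plate's own cutoff, the solvent-only control mean plus 3 SD; inconclusive = no clear call, values can overlap the other calls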;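 note: cells exposed to compound for four days before flow analysis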
# NOD2-RIPK2 inh – NOD2-RIPK2 binding disruptors in cells, primary screen, fluorescence, CHO cells, BLA complementation; Receptor-interacting serine/threonine-protein kinase 2 (Homo sapiens), O43353; CCF4 ratio; inhibition, % at 4.98 µM; actives 0.38% (n = 360,000); in the data active = inhibition above about 21%
# ABCB6 inh 2 – ABCB6 transporter inhibitors, primary screen, K562-ABCB6 cells, flow cytometry, MLPCN library. AID 602162, 2011. fluorescence ratio to DMSO, % at 10 µM. actives 0.19% (n = 360,000). ATP-binding cassette sub-family B member 6 (Homo sapiens), Q9NP58. K562-ABCB6 porphyrin accumulation, 1 h; stronger effect = lower value;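 active = fluorescence ratio to DMSO below 75%, the collection mean minus 3 SD; inconclusive = too few cells collected in the well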;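 note: signal is porphyrin accumulated inside mitochondria; lower ratio means ABCB6 inhibition with less porphyrin fluorescence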
# Target sequence (Q9NP58 whole entry, looked up): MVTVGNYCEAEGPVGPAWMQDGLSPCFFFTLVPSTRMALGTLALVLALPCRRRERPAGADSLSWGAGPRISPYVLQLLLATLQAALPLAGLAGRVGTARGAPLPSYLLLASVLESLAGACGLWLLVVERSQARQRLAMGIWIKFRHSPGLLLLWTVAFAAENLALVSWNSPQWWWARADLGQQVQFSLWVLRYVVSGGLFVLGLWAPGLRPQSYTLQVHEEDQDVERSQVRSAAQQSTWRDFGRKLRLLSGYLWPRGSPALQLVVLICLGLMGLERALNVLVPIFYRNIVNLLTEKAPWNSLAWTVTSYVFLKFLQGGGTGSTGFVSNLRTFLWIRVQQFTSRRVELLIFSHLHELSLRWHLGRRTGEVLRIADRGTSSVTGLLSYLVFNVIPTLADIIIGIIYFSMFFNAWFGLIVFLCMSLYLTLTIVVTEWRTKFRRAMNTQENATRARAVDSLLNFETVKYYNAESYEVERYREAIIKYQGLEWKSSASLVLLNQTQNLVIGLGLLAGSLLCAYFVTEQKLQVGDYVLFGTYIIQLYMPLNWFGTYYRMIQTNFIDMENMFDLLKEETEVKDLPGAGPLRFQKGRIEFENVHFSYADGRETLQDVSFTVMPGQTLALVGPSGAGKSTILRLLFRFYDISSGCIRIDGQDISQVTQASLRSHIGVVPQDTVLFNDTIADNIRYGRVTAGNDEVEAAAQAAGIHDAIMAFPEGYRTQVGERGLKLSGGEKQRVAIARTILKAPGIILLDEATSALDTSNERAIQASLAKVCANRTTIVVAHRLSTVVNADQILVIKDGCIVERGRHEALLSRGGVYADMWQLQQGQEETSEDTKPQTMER
# TLR4-MyD88 BLA – inhibitors of TLR4-MyD88 association in cells, primary screen, cell-based, HeLa CL3-4, BLA complementation, FRET ratio; Toll-like receptor 4 (Homo sapiens) + Myeloid differentiation primary response protein …; HeLa CL3-4 TLR4/MyD88 BLA complementation; inhibition, % at 8.4 µM; actives 0.18% (n = 200,000); AID 861, 2007; in the data active = inhibition above about 25%
# Numbers stand for hits; 0 = inactive; ? = inconclusive; - = no result given; + = active, no number. A selection: hits, their analogues and other compounds. The true share with any hit is near 1.7%.
SMILES,TLR9-MyD88 block,Myeloid diff MLP,NOD2-RIPK2 inh,ABCB6 inh 2,TLR4-MyD88 BLA
N#C/C(=C/c1ccc(N2CCOCC2)o1)c1ccc(Br)cc1,0,+,25.2,0,0
Cc1nn(-c2ccccc2)c2c1C(c1ccc([N+](=O)[O-])cc1)N1C(=N2)C(=O)Nc2ccccc21 (centres undefined),0,0,0,0,0
Cc1ccc2c(c1)c1c3n2CCCN(Cc2ccccc2)C3CCC1 (centres undefined),0,+,0,0,0
CC(C)NC(=S)Nc1ccc2cn[nH]c2c1,0,0,0,0,0
O=C(NC1CC(=O)N(c2ccc(F)cc2)C1)C(=O)c1c[nH]c2ccccc12 (centres undefined),0,0,0,0,-
Cn1cccc1/C=C1\CC(C(C)(C)C)C/C(=C\c2cccn2C)C1=O (centres undefined),0,+,0,0,0
O=C(NCc1ccccc1)C1Cc2c(-c3cccc(F)c3)ccnc2O1 (centres undefined),-,?,0,0,-
Fc1ccccc1N1CCN(Cc2nc(-c3ccccc3)no2)CC1,0,0,0,0,0
CCN1CCN(CCCNC(=O)C2CCN(c3nnc(-n4cccc4)s3)CC2)CC1,0,+,0,0,-
Cc1cc(C)c2c(c1)/C(=N\N=c1\sc3ccccc3n1C)C(=O)N2,0,+,0,0,-
O=C1N[C@H](Cc2ccccc2)COC(=O)[C@@H](Cc2ccc(F)cc2)CC/C=C/C[C@H]1CC(=O)N(CCO)Cc1ccccc1,0,0,0,0,-
CCCN1C(=O)/C(=C/c2ccc(N3CCOCC3)cc2)NC1=S,0,0,0,0,0
CC(=O)OCCN(Cc1ccccc1)Cc1ccc2c(c1)OCO2,0,0,0,0,0
CC(=O)OCCCNc1cc(Sc2nc3ccccc3s2)c2nonc2c1[N+](=O)[O-],0,-,0,0,0
CC(C)Oc1cccc(C(=O)NC(=S)Nc2ccc3c4c(cccc24)CC3)c1,0,+,0,0,0
Fc1ccc(-c2nnn3c2nc(NCc2ccccc2)c2ccccc23)cc1,0,0,0,0,-
NNc1nc2c(-c3ccc(F)cc3)nnn2c2ccccc12,0,+,0,0,0
COc1ccccc1C(=O)Nc1nc2cc3c(cc2s1)OCCO3,0,+,0,0,0
COc1ccc(CNC(=O)Cc2c(C(=O)O)[nH]c3ccccc23)c(OC)c1,0,+,0,0,-
COc1ccc(CNC(=O)CN(Cc2ccc(Cl)cc2)S(=O)(=O)c2ccccc2)cc1,0,+,0,0,0
Cc1ccccc1S(=O)(=O)Cc1ccc(C(=O)NCCN(C)Cc2ccccc2)o1,0,+,0,0,-
Cc1ccc(-n2ccnc(SCC(=O)NC3CCCCC3)c2=O)cc1F,0,0,0,0,-
Cc1ccc(NC2=Nc3ccccc3CS2)cc1,0,0,0,0,0
CC(OC(=O)C1CC1)C(=O)Nc1cc(Cl)cc(Cl)c1 (centres undefined),0,+,0,0,-
Cc1ccc2nc(/C(C#N)=C/c3ccc(-c4cccc([N+](=O)[O-])c4)o3)[nH]c2c1,0,+,0,0,0
SMILES,TLR9-MyD88 block,Myeloid diff MLP,NOD2-RIPK2 inh,ABCB6 inh 2,TLR4-MyD88 BLA
Cc1ccc(C(=O)NCCCNC(=O)c2ccco2)cc1C,0,0,0,0,-
C/C(=N\Nc1ccccc1Cl)c1ccc(-n2ccnc2)cc1,0,+,0,0,0
Brc1ccc(C2=CC(c3cccs3)n3ncnc3N2)cc1 (centres undefined),0,+,0,0,0
O=C(COc1cccc2cccnc12)N/N=C/c1ccccc1O,0,0,0,0,-
CC1C(=O)N2CCCc3cc(NC(=O)c4ccccc4F)cc1c32 (centres undefined),0,0,0,0,-
COc1ccc2c(c1)C(=O)N1[C@H]3c4cc(Cl)ccc4OC[C@@H]3[C@H](c3ccccc3)[C@]1(C)C(=O)N2,0,+,0,0,-
O=C(Nc1ccc(Cl)cc1)c1cc(Br)ccc1OCC(=O)N1CCOCC1,0,-,0,0,-
N=c1c(S(=O)(=O)c2ccccc2)cc2c(=O)n3ccccc3nc2n1C1CCCC1,0,+,0,0,-
CCCCOC(=O)c1[nH]c2c(c1C)C(=O)CC(c1cc(OC)c(OC)c(OC)c1)C2 (centres undefined),0,+,0,0,0
CCN(CC)C(=O)c1sc2nc(-c3cccs3)cc(-c3ccc(Cl)cc3)c2c1N,0,0,0,0,0
CCCCCCCCCn1c2c(c(=N)c3c1CCC3)CCCC2,-,?,24.1,0,0
Cc1ccc(Oc2ccccc2/C=C2\SC(=O)N(C)C2=O)cc1,0,0,0,74.0,0
CCCc1ccc(OCc2ccc(C(=O)N/N=C/c3cccnc3)o2)cc1,0,+,0,0,-
CN1C(=O)C2(OCCCO2)c2ccccc21,0,0,0,0,-
C#Cc1ccc([C@@H]2C=C(C(=O)N3CCOCC3)O[C@H](OCCCCO)C2)cc1,0,+,0,0,0
COc1ccc(C(=S)N2CCOCC2)cc1OC(=O)c1cc(OC)c(OC)c(OC)c1,0,+,0,0,-
COC(=O)c1[nH]c2c(c1C)C(=O)CC(c1cc(OC)ccc1OC)C2 (centres undefined),0,+,0,0,0
COc1ccccc1N=Nc1c(O)[nH]c2ccc(Br)cc12,0,+,0,0,-
COCCn1c(N)c(C(=O)OCc2ccccc2)c2nc3ccccc3nc21,0,0,0,0,0
CC1(C)CC(=O)C(C(C2=C(O)CC(C)(C)CC2=O)c2cccc(O)c2)C(=O)C1 (centres undefined),0,0,0,0,0
O=C(Cn1c(=O)n(CCC(=O)N2CCCCC2)c(=O)c2sccc21)NCc1ccccc1,0,0,0,0,-
Cc1cc(C)n(C(CC(=O)N2CCc3ccccc3C2)C(=O)O)n1 (centres undefined),0,+,0,0,0
COc1ccc(NC(=O)CSc2nc3ccccc3c(=O)n2CCCO)cn1,0,0,0,0,-
CCOC(=O)C1CCN(Cc2cc(=O)oc3c(C)c(C)ccc23)CC1,0,+,0,0,-
C#CC[N+](C)(C)CC#Cc1ccccc1,0,+,0,0,0
O=C1/C(=C/c2ccsc2)N2CCC1CC2,0,0,0,0,-
